# Assay results: the supplement of paper PMC11219838
# Tested on: Caenorhabditis elegans L1 (N2)
# Test: survival and reproduction score of C. elegans L1 (0: 0-10 living worms, 1: 11-20, 2: 21-50, 3: >50, 4: overgrown) (score 0-4); higher = more worms, less nematicidal, active = 1 or less; extreme values may be limits of the assay
# Settings: 60 µM; 6 days; temperature: 20 °C
# How it was run: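 Compound was pinned to a final 60 µM (0.6% v/v DMSO) into 96-well wells, each holding about 20 synchronized C. elegans N2 L1s and E. coli HB101 in liquid NGM. After 6 days of shaking at 200 rpm and 20 °C in sealed plates, the worms in each well were examined. The ordinal readout of survival and reproduction, based on living worms per well, was assessed under a dissection microscope. On this scale 0 meant 0–10 worms and 4 meant overgrown, starved wells, and two biological replicates were averaged.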
row,SMILES,survival and reproduction score
1,Cc1ccc(-c2noc(-c3ccc(C)cc3C)n2)cc1,4 (inactive)
2,Cc1ccc(-c2nnc(SCC(=O)NCc3ccccc3)o2)cc1,4 (inactive)
3,COc1cccc(-c2noc(COc3ccc4ccccc4c3)n2)c1,4 (inactive)
4,COc1ccccc1-c1nnc(SCC(=O)Nc2ccc(C)cc2)o1,4 (inactive)
5,O=C(CSc1nnc(-c2cccc(Br)c2)o1)N1CCCCC1,4 (inactive)
6,Fc1ccccc1-c1nc(-c2ccc(Cl)cc2)no1,1 (active)
7,Clc1ccc(OCc2nc(-c3ccccn3)no2)c(Br)c1,4 (inactive)
8,CCOc1ccc(-c2nc(-c3ccccc3C)no2)cc1,4 (inactive)
9,COc1ccccc1-c1nnc(SCc2ccccc2C)o1,4 (inactive)
10,COc1ccc(CC(=O)Nc2ccc(-c3noc(COc4cccc(C)c4C)n3)cc2)cc1,4 (inactive)
11,Clc1cccc(-c2nc(-c3ccncc3)no2)c1,0 (active)
12,O=C(CSc1nnc(-c2ccc(Br)cc2)o1)Nc1ccc2ccccc2c1,4 (inactive)
13,Fc1ccc(-c2noc(COc3cccc(Cl)c3)n2)cc1,4 (inactive)
14,Fc1cccc(Cl)c1CSc1nnc(-c2ccccc2Cl)o1,4 (inactive)
15,Brc1ccc(CSc2nnc(-c3ccco3)o2)cc1,0 (active)
16,COc1ccc(Cl)cc1-c1noc(COc2ccccc2C)n1,4 (inactive)
17,O=C(Nc1ccccc1-c1nc(-c2cccnc2)no1)c1cc2ccccc2o1,4 (inactive)
18,O=C(CSc1nnc(-c2cccc3ccccc23)o1)c1ccc(F)cc1,4 (inactive)
19,O=C(CSc1nnc(-c2cccc3ccccc23)o1)Nc1cccc(F)c1,4 (inactive)
20,Cc1ccc(C)c(-c2nc(-c3ccc(Cl)cc3)no2)c1,4 (inactive)

row,SMILES,survival and reproduction score
1,Cc1ccc(-c2noc(C3CCCCC3)n2)cc1,0 (active)
2,CCN(CC)C(=O)CSc1nnc(-c2cccc(Cl)c2)o1,4 (inactive)
3,O=C(c1ccccc1-c1nc(-c2ccc(Cl)cc2)no1)N1CCCCC1,4 (inactive)
4,CCc1cccc(C)c1NC(=O)CSc1nnc(-c2ccccc2)o1,4 (inactive)
5,c1ccc(OCc2nc(-c3cccs3)no2)cc1,0 (active)
6,COc1ccc(-c2noc(C34CC5CC(CC(C5)C3)C4)n2)cc1,4 (inactive)
7,COc1ccc(Cl)cc1-c1nc(-c2ccccc2C)no1,4 (inactive)
8,CC(Sc1nnc(-c2ccc(C(C)(C)C)cc2)o1)C(=O)Nc1nccs1 (centres undefined),4 (inactive)
9,c1coc(-c2nnc(-c3ccco3)o2)c1,4 (inactive)
10,CCN(C(=O)CSc1nnc(-c2ccncc2)o1)c1ccccc1,4 (inactive)
11,Fc1ccccc1OCc1nc(-c2ccc(Cl)cc2)no1,4 (inactive)
12,FC(F)(F)c1cccc(-c2noc(-c3ccc4c(c3)OCO4)n2)c1,4 (inactive)
13,CCc1ccc(C(=O)Nc2ccccc2-c2nc(-c3ccncc3)no2)cc1,4 (inactive)
14,COc1ccc(-c2nnc(SCc3ccccc3)o2)cc1,4 (inactive)
15,CCOC(=O)c1c(NC(=O)CSc2nnc(-c3ccccc3OCC)o2)sc(C(C)=O)c1C,4 (inactive)
16,CCOc1ccc(-c2nc(-c3cccnc3)no2)cc1OCC,4 (inactive)
17,Fc1cccc(Cl)c1CSc1nnc(-c2ccccc2)o1,4 (inactive)
18,Clc1ccc(OCc2nc(-c3cccnc3)no2)c(Cl)c1,4 (inactive)
19,O=C(Nc1ccccc1-c1nc(-c2cccnc2)no1)c1ccc(Cl)cc1,4 (inactive)
